Results taken from PubChem BioAssay (NCI).
Compounds without any hit were thinned out: in the full panel of roughly 83,000, 20% have a hit.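 Method: cells in 96-well plates; compound added at one concentration; 48 h incubation; percent growth measured; values under 10 scored active.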 Unmarked numbers belong to inactive results. The source made the active and inactive calls.

Experiments:
Assay in all cases: NCI-60 one-dose screen, 48 h (100 = growth as untreated, 0 = no growth, -100 = all killed)
HOP-92 NSCLC = settings: 10 µM unless noted
NCI-H522 lung = settings: 10 µM unless noted
M14 melanoma = settings: 10 µM unless noted
SK-MEL-2 melanoma = settings: 10 µM unless noted
TK-10 renal = settings: 10 µM unless noted
ACHN renal = settings: 10 µM unless noted
CCRF-CEM leukemia = settings: 10 µM unless noted
SR leukemia = settings: 10 µM
RPMI-8226 leukemia = settings: 10 µM unless noted
OVCAR-5 ovarian = settings: 10 µM unless noted
OVCAR-4 ovarian = settings: 10 µM unless noted
SK-OV-3 ovarian = settings: 10 µM unless noted
IGROV1 ovarian = settings: 10 µM
HS 578T breast = settings: 10 µM unless noted
NCI/ADR-RES ovarian = settings: 10 µM unless noted
HCT-116 colon = settings: 10 µM unless noted
A549/ATCC NSCLC = settings: 10 µM unless noted
COLO 205 colon = settings: 10 µM
EKVX NSCLC = settings: 10 µM unless noted

Structure (SMILES)	growth (HOP-92 NSCLC)	growth (NCI-H522 lung)	growth (M14 melanoma)	growth (SK-MEL-2 melanoma)	growth (TK-10 renal)	growth (ACHN renal)	growth (CCRF-CEM leukemia)	growth (SR leukemia)	growth (RPMI-8226 leukemia)	growth (OVCAR-5 ovarian)	growth (OVCAR-4 ovarian)	growth (SK-OV-3 ovarian)	growth (IGROV1 ovarian)	growth (HS 578T breast)	growth (NCI/ADR-RES ovarian)	growth (HCT-116 colon)	growth (A549/ATCC NSCLC) [%]	growth (COLO 205 colon)	growth (EKVX NSCLC)
COC(=O)C(=[N+]=[N-])C(=O)OC	82.9%	94%	103%	91.2%	92.5%	94%	61.4%	100%	96.4%	107%	97.1%	101%	110%	121%	108%	94.2%	–	–	–
COC(=O)C[Se]C(=O)c1ccccc1OC(C)=O	93.3%	–	49.3%	87.4%	93.1%	72%	76.6%	20.7%	96%	38.6%	54.4%	221%	52%	66.1%	24.2%	10.9%	33.7	46.7%	31.4%
CCOC(=O)/C(C#N)=C/c1ccc(N(CCCl)CCCl)cc1	67.6%	–	105%	99.2%	–	72.8%	–	30.3%	88.4%	106%	61.5%	92.6%	48.4%	103%	94.8%	–	85.2	112%	–
O=C(O)c1cccc(CCl)c1	84.3%	–	–	103%	97.5%	100%	–	–	105%	102%	105%	99.7%	–	–	103%	96.7%	96	106%	–
COc1cc(C2=NN(c3ccccc3)C(c3sc(N(CCCl)CCCl)nc3Cl)C2)cc(OC)c1OC (centres undefined)	–	69.1%	91.5%	85.2%	102%	88.8%	87.9%	84.2%	–	99.5%	87.5%	77.7%	–	85.8%	93.8%	80.3%	83	90.6%	78.9%
ClCCN(CCCl)c1ccc(C=NCCc2c[nH]c3ccccc23)cc1	–	92.4%	91.6%	125%	88%	44.5%	54.1%	31.9%	85.6%	94.5%	92.9%	81%	84.2%	89.8%	76.2%	–	88.6	106%	106%
CCOC(=O)Nc1cc(Cl)c([N+](=O)[O-])c(NC(=O)OCC)n1	78.2%	7.41% (active)	84.8%	74.6%	103%	53.6%	33.1%	-22.8% (active)	71.5%	104%	112%	103%	55.6%	106%	102%	53.5%	95.2	115%	–
O=[N+]([O-])c1cccc([As]=[As]c2cccc([N+](=O)[O-])c2)c1 (centres undefined)	-99.3% (active)	–	-94.4% (active)	-91.4% (active)	-98.4% (active)	-100% (active)	–	-32% (active)	-39.3% (active)	-85.2% (active)	-99.2% (active)	-100% (active)	-57.8% (active)	6.73% (active)	-1.16% (active)	-89.3% (active)	–	-81.2% (active)	–
Cc1cccc(N(C)c2cccc3c2C(=O)[Se]C3)c1C	81.4%	–	–	62.8%	62.8%	54%	56.1%	4.83% (active)	81.9%	25.5%	40.7%	188%	28.2%	58.8%	13.6%	3.47% (active)	15.8	27.1%	19.9%
COc1ccc(C(=O)c2ccc([As]=O)cc2)cc1 (centres undefined)	-96.1% (active)	-84.1% (active)	-84% (active)	-94% (active)	-100% (active)	-91.8% (active)	-25.1% (active)	-23.8% (active)	-24% (active)	–	-91.4% (active)	-99.8% (active)	-29.3% (active)	-1.54% (active)	-5.33% (active)	-83.3% (active)	–	–	-98.1% (active)
